The whole screen tested about 13,000 compounds, of which about 3,200 (25%) showed an effect of 50% or more. Some of the results follow.

From article PMC4552634, “A New Set of Chemical Starting Points with Plasmodium falciparum Transmission-Blocking Potential for Antimalarial Drug Discovery” (PLoS ONE, 2015) come the findings set out here.

In this test the test system is P. falciparum stage V gametocytes. On the set-up: BacTiter-Glo ATP luminescence viability of purified stage V gametocytes in 384-well plates, per cent inhibition versus DMSO. The conditions noted are these: 48 h, 5 µM; inhibitor.
Turning to `CN1CCCC(CN2CCN(Cc3cccc(-c4csc(-c5nc6ccccc6[nH]5)c4)c3)CC2)C1` (stereo not shown) [TCMDC-133913], the “% Inhibition” value came out at 1.76%.

Regarding `COc1ccc(NC(=O)Nc2nc3ccccc3s2)cc1N1CCN(C)CC1` [TCMDC-139872], the “% Inhibition” value was -6.741%. The figure for `CC[C@@]1(O)C(=O)OCc2c1cc1n(c2=O)Cc2c-1nc1cc3c(cc1c2CN1CCN(C)CC1)OCCO3` [TCMDC-131875] is -10.57%; for `COC(=O)c1ccc(CC(C)NCC(O)c2cccc(C(F)(F)F)c2)c(OC)c1` (stereo not shown) [TCMDC-131469] it is 14.6%; for `CC(C)Cc1nc(N2CCOCC2)c2nnn(Cc3ccccc3)c2n1` [TCMDC-124394] it is 7.117%. As for `CCOc1cc(C(=O)NCc2cccc(C(F)(F)F)c2)ccc1-c1nc2ccc(Cl)cc2[nH]1` [TCMDC-140902], the “% Inhibition” value is listed as 11.85%. The figure for `Cc1cccc(CN2CCCN(Cc3ccc(C(=O)Nc4ccc(C)c(F)c4)cc3)CC2)c1` [TCMDC-136396] is -4.425%; for `COc1ccc2ncc(F)c(CCN3CCC(CNC(=O)C(=O)c4c[nH]c5ccccc45)CC3)c2n1` [TCMDC-135874] it is 3.215%.

On to `Cc1nc2c(s1)c(=O)cc(CCc1cccc(F)c1F)n2CC(=O)N(Cc1ccc(-c2ccc(C(F)(F)F)cc2)cc1)C1CCN(C(C)C)CC1` [TCMDC-141264], for which the “% Inhibition” value worked out at 113.7%. Turning to `NC1CCN(c2nc(NCCCc3ccc(O)cc3)nc(NCc3ccccc3-c3ccc(C(F)(F)F)cc3)n2)CC1` [TCMDC-133395], the “% Inhibition” value is 21.49%.

Turning to `CN(CCN1CCCC1)c1nc2ccc(-n3cnc4cc(-c5ccc(Cl)cc5)sc4c3=O)cc2[nH]1` [TCMDC-138918], the “% Inhibition” value is 5.034%. Regarding `Oc1cccc2c1CC(NCc1ccccc1)CC2` (stereo not shown) [TCMDC-137987], the “% Inhibition” value worked out at 8.096%.

Turning to `COc1ccc(CCNCCCCCCNCCc2ccccc2Cl)cc1OC` [TCMDC-131273], the “% Inhibition” value is 87.94%. The figure for `Cc1cccc2[nH]c(-c3ccc(-c4cccc(NCc5cn6cccnc6n5)c4)cc3)nc12` [TCMDC-136896] is -19.99%. With `Cc1cc(NC(=O)Nc2ccc(Cl)cc2F)c2ccccc2n1` [TCMDC-134658] the figure was -34.71%; with `COc1c(C2CCN(CCCCNC(=O)c3ccc(-c4ccc(Cl)cc4)cn3)CC2)ccc2c1CCCC2` [TCMDC-134687], 70.09%. With `Cc1ccc(-c2nc(Nc3ccncc3)c3ccccc3n2)s1` [TCMDC-134482] the figure was 16.52%; with `CN(C)CCN(C)Cc1ccc(-c2ccc3c(Nc4ccc(Oc5ccccc5)cc4)ccnc3c2)o1` [TCMDC-138400], 100.2%.

Regarding `Cc1cc(NC(=O)[C@H](CC(C)C)Nc2ccc(C#N)c3ccccc23)ccc1F` [TCMDC-136623], the “% Inhibition” value is listed as -63.41%.

Take `CS(=O)(=O)O.Nc1nc(NCC2CCC(CNS(=O)(=O)c3cccc4ccccc34)CC2)nc2ccccc12` (stereo not drawn) [TCMDC-124251]: the “% Inhibition” value was -1.432%. The figure for `O=C(O)C(F)(F)F.OCC1CCN(Cc2ccc(-c3ccc(-c4nc5cc(F)ccc5[nH]4)cc3)cc2)CC1` [TCMDC-133125] is 29.73%. Regarding `CC(CN(C)C)C(=O)Nc1cccc(-c2ccc(-c3nc4cc(F)ccc4[nH]3)s2)c1` (stereo not shown) [TCMDC-137114], the “% Inhibition” value is listed as -16.25%. In the case of `Cc1cc(Nc2ccc3c(c2)CCC3)n2ncnc2n1` [TCMDC-123574], the “% Inhibition” value was found to be 8.317%. The figure for `Cc1cccc2[nH]c(-c3ccc(-c4ccc(NC(=O)C(=O)c5cccn5C)cc4)cc3)nc12` [TCMDC-136908] is 78.98%. The figure for `O=C(Nc1ccc(CCNC2=NCCN2)cc1)Nc1ccc(CCNC2=NCCN2)cc1` [TCMDC-137205] is 10.33%.

Usually % Inhibition stands for the drop in the measured response relative to a control, in per cent.
